# Among all 39,000 compounds or so, about 1,500 (3.8%) were called active. Only a selection was taken, and actives are over-represented in it overall.
# Test system: HSkMC (human skeletal muscle cells)
# Assay: cytotoxicity call (relative viability < 0.9)
# Conditions: 10 µM
row,SMILES,cytotoxicity call
1,C[C@@H]1CN([C@H](C)CO)C(=O)c2cccc(NC(=O)NC3CCCCC3)c2O[C@@H]1CN(C)C(=O)Nc1ccc(C(F)(F)F)cc1,inactive
2,COc1cccc(-c2ccc3c(c2)O[C@H](CN(C)C(=O)C2CCOCC2)[C@H](C)CN([C@H](C)CO)S3(=O)=O)c1,inactive
3,O=C1CN(S(=O)(=O)Cc2ccccc2)C[C@@H]2[C@@H](c3ccc(C#Cc4cccc(F)c4)cc3)[C@H](CO)N12,active
4,C[C@H](CO)N1C[C@H](C)[C@@H](CN(C)C(=O)Cc2ccccn2)Oc2cc(C#Cc3ccccc3)ccc2S1(=O)=O,inactive
5,C[C@@H]1CN([C@@H](C)CO)C(=O)c2ccccc2-c2ccccc2CO[C@@H]1CN(C)C(=O)Nc1ccc(F)cc1,inactive
6,C[C@@H]1CN([C@H](C)CO)C(=O)Cc2cc(NC(=O)CCN3CCOCC3)ccc2O[C@@H]1CN(C)Cc1ccccc1,inactive
7,COc1cccc2c1C(=O)c1c(O)c3c(c(O)c1C2=O)C[C@@](O)(C(C)=O)C[C@@H]3O[C@H]1C[C@H](N)[C@H](O)[C@H](C)O1,active
8,C=CCC[C@H](Cc1ccc(F)cc1)C(=O)O[C@@H](CNC(=O)[C@@H](CC=C)CC(=O)N(CCO)Cc1ccccc1)c1ccccc1,active
9,C[C@@H]1CN([C@@H](C)CO)C(=O)c2cc(NC(=O)Nc3ccccc3)ccc2O[C@@H](C)CCCCO[C@H]1CN(C)S(=O)(=O)c1ccc(C(F)(F)F)cc1,inactive
10,CO[C@@]12[C@H](COC(N)=O)C3=C(C(=O)C(C)=C(N)C3=O)N1C[C@@H]1N[C@@H]12,inactive
11,C[C@H](CO)N1C[C@H](C)[C@H](CN(C)S(=O)(=O)c2ccc(F)cc2)Oc2ccc(NS(=O)(=O)c3ccc(F)cc3)cc2C1=O,inactive
12,COc1ccncc1-c1ccccc1CN(C(=O)c1ccc(-c2ccc(C#N)cc2)o1)c1ccc(N2CCNCC2)cc1,active
13,C[C@@H]1CCCCO[C@H](CN(C)Cc2ccc(C(F)(F)F)cc2)[C@@H](C)CN([C@@H](C)CO)C(=O)c2cc(NS(=O)(=O)c3ccc(F)cc3)ccc2O1,inactive
14,C[C@H]1CN([C@@H](C)CO)C(=O)c2cc(NC(=O)Cn3cnnn3)ccc2O[C@@H]1CN(C)Cc1ccc(-c2ccccc2)cc1,inactive
15,C[C@@H]1CCCCO[C@H](CN(C)C(=O)Cc2ccccc2)[C@@H](C)CN([C@@H](C)CO)C(=O)c2cc(NS(=O)(=O)c3ccc(F)cc3)ccc2O1,inactive
16,CCOC(=O)c1ccc(NC(=S)N[C@@H](NC(=O)c2ccc(Br)cc2)C(Cl)(Cl)Cl)cc1,active
17,CC1(C)[C@H]2CC[C@@]1(C)c1nn(-c3ccccc3)c(C(F)(F)F)c12,inactive
18,C[C@H](CO)N1C[C@H](C)[C@@H](CN(C)C(=O)Nc2ccccc2)OCCCC[C@H](C)Oc2ccc(NC(=O)Cc3ccccc3)cc2C1=O,inactive
19,C[C@H](CO)N1C[C@H](C)[C@H](CN(C)S(=O)(=O)c2ccc(Cl)cc2)OCCCC[C@H](C)Oc2ccc(NC(=O)Nc3ccc(C(F)(F)F)cc3)cc2C1=O,inactive
20,C[C@H](CO)N1C[C@H](C)[C@@H](CN(C)Cc2ccc3c(c2)OCO3)Oc2ncc(Br)cc2C1=O,inactive
21,COc1ccc(NC(=O)Nc2cccc3c2O[C@H](CN(C)Cc2ccc(Oc4ccccc4)cc2)[C@@H](C)CN([C@@H](C)CO)C3=O)cc1,active
22,COc1ccc([Si](C)(C)[C@@H]2[C@@H](CCn3cc([C@H](O)c4ccccc4)nn3)O[C@]3(C(=O)N(c4ccccc4)c4ccccc43)[C@H]2C)cc1,inactive
23,C[C@H](CO)N1C[C@H](C)[C@@H](CN(C)S(=O)(=O)c2ccc(F)cc2)OCCCC[C@H](C)Oc2ccc(NC(=O)c3ccccc3)cc2C1=O,inactive

row,SMILES,cytotoxicity call
1,COc1cccc(C#Cc2ccc([C@@H]3[C@H]4CN(S(=O)(=O)c5ccccc5C)CC(=O)N4[C@H]3CO)cc2)c1,inactive
2,COc1ccc(NC(=O)Nc2ccc3c(c2)C(=O)N([C@H](C)CO)C[C@H](C)[C@H](CN(C)S(=O)(=O)c2cn(C)cn2)O3)cc1,inactive
3,Cc1ccc(-c2ccc3c(c2)O[C@H](CN(C)C(=O)Nc2ccc(C(F)(F)F)cc2)[C@H](C)CN([C@@H](C)CO)S3(=O)=O)cc1,inactive
4,COCC#Cc1ccc2c(c1)O[C@@H](CN(C)C(=O)CN(C)C)[C@H](C)CN([C@@H](C)CO)S2(=O)=O,inactive
5,COc1ccc(S(=O)(=O)Nc2ccc3c(c2)CC(=O)N([C@@H](C)CO)C[C@H](C)[C@@H](CN(C)S(=O)(=O)c2ccc(OC)cc2)O3)cc1,inactive
6,CCC(=O)OC1(C(=O)CCl)C(C)CC2C3CCC4=CC(=O)C=CC4(C)C3(F)C(O)CC21C (stereo unspecified),inactive
7,CC(=O)O[C@H]1C=C[C@@H](O)C1,inactive
8,C[C@H]1CN([C@@H](C)CO)C(=O)Cc2cc(NC(=O)Nc3cccc4ccccc34)ccc2O[C@@H]1CN(C)Cc1ccc(C(F)(F)F)cc1,inactive
9,C[C@@H]1CN([C@@H](C)CO)C(=O)c2cccc(NS(=O)(=O)c3cn(C)cn3)c2O[C@@H]1CN(C)C(=O)NC1CCCCC1,inactive
10,C[C@@H]1CN([C@H](C)CO)C(=O)c2cc(NC(=O)Nc3ccc(C(F)(F)F)cc3)ccc2O[C@@H](C)CCCCO[C@@H]1CN(C)S(=O)(=O)c1cn(C)cn1,inactive
11,C[C@@H]1CN([C@H](C)CO)C(=O)c2cccc(NC(=O)Nc3ccc(C(F)(F)F)cc3)c2O[C@@H]1CN(C)C(=O)Nc1ccc(F)cc1,inactive
12,C[C@@H]1CCCCO[C@H](CN(C)C(=O)Nc2cccc3ccccc23)[C@H](C)CN([C@H](C)CO)C(=O)c2cc(NS(=O)(=O)c3cccs3)ccc2O1,active
13,O=C(CCCCCCC(=O)Nc1ccc([C@H]2C[C@H](c3ccccc3)O[C@H](c3ccccc3)O2)cc1)NO,inactive
14,C[C@H]1CN([C@@H](C)CO)C(=O)c2cccc(NC(=O)Nc3ccc4c(c3)OCO4)c2O[C@H]1CN(C)Cc1ccc(-c2ccccc2)cc1,inactive
15,COc1ccc(S(=O)(=O)N[C@H]2CC[C@@H](CC(=O)N3CCN(c4ccccc4)CC3)O[C@@H]2CO)cc1,inactive
16,C[C@@H]1CCCCO[C@H](CN(C)Cc2ccccc2)[C@@H](C)CN([C@@H](C)CO)C(=O)c2cc(NC(=O)Nc3cccc4ccccc34)ccc2O1,active
17,C[C@H]1CN([C@@H](C)CO)C(=O)Cc2cc(NC(=O)Nc3ccc(F)cc3)ccc2O[C@@H]1CN(C)Cc1ccc(C(F)(F)F)cc1,inactive
18,C[C@@H]1CN([C@H](C)CO)C(=O)c2c(c3ccccc3n2C)-c2ccccc2CO[C@@H]1CN(C)C(=O)Nc1ccc(-c2ccccc2)cc1,inactive
19,CCC1C=C2C(=O)OC(=O)C2CC2=C(C(=O)OC2=O)C(OC(C)=O)C1CC (stereo unspecified),inactive
20,Cc1ccc(S(=O)(=O)Nc2ccc3c(c2)C(=O)N([C@H](C)CO)C[C@H](C)[C@H](CN(C)Cc2ccc(Cl)c(Cl)c2)O3)cc1,active
21,NC(=O)[C@H]1[C@@H]2C(=O)O[C@@H](c3ccccc3)[C@@H](c3ccccc3)N2[C@@H](c2ccc(O)cc2)[C@]12C(=O)Nc1ccc(C#CC3(O)CCCCCC3)cc12,inactive
22,Cc1cc2c(cc1C)N[C@@H](CC(N)=O)C(=O)N2,inactive
23,C[C@@H]1CN([C@@H](C)CO)C(=O)c2cccc(NC(=O)c3ccc(-c4nccs4)cc3)c2O[C@@H]1CN(C)Cc1ccccc1,inactive

# — the antibiotic and cytotoxicity screens of Wong et al. (2023)
